# proKLK7 act = activates the human kallikrein-7 zymogen. 370,000 tested, 0.9% active. activation, % at 7 µM. P49862. purified proKLK7, EDANS-DABCYL substrate fluorescence; 100% is mature enzyme control, 0% vehicle. AID 652039;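 active = activation above the mean of all tested compounds plus 3 SD, computed per campaign excluding outliers beyond control limits, cut at about 13% in these data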
# PLCb3 inh = inhibitors of human phospholipase C beta3. 370,000 tested, 0.18% active. Q01970. inhibition, % at 12.2 µM. Purified PLC-beta3, fluorogenic substrate, fluorescence; in the data active = inhibition above about 11%;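 note: 0% = median of compound wells on plate and 100% = full blocker control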
# HGIII-sPLA2 inh = Blocks human group III sPLA2 activity; QFRET BODIPY PC-A2 liposome hydrolysis, fluorescence; inhibition, % at 12.2 µM; AID 743126; 370,000 tested, 0.56% active;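 active = inhibition above mean plus 3 SD of compounds lying within the high and low control bounds, cut at about 19% in these data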;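 note: 0% = median of test compound wells and 100% = no enzyme DMSO wells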
# ADAM17 inh = inhibits human ADAM17. P78536. recombinant ADAM17, EDANS/DABCYL FRET peptide cleavage. inhibition, % at 6.95 µM. 370,000 tested, 0.83% active;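 active = inhibition above the mean of compounds lying between control limits plus 3 SD, set per campaign, cut at about 8.5% in these data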;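 note: 0% = DMSO-only wells as the low control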
# PLCg1 inh = PLC-gamma1 (human) inhibition, primary screen | purified PLC-gamma1, fluorogenic substrate, fluorescence | inhibition, % at 12.2 µM | P19174 | 370,000 tested, 0.84% active; in the data active = inhibition above about 9.5%
# ADAM10 inh = ADAM10 inhibition, QFRET primary screen. O14672. inhibition, % at 7 µM. 370,000 tested, 0.62% active. recombinant ADAM10, EDANS/DABCYL FRET peptide cleavage, 3 h. AID 720582;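 active = inhibition above a per-campaign cutoff equal to the mean of compounds falling between control-based bounds plus 3 SD, cut at about 20% in these data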;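 note: 0% = DMSO wells while the 100% control is not disclosed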
# Numbers without * were called inactive; i = inactive; . = no result given. Sampled rows, rich in hits. Any-hit rate of the full collection: about 3.4%.
SMILES,proKLK7 act,PLCb3 inh,HGIII-sPLA2 inh,ADAM17 inh,PLCg1 inh,ADAM10 inh
COC(=O)CCC/C=C1/SCC(NC(=O)c2ccccc2)C1=O (stereo not given),0.4,-19.2,-3.5,12.0*,-11.4,0.8
CCOC(=O)C1CCCN(C(=O)c2cccc(S(=O)(=O)N(C)c3ccc(OC)cc3)c2)C1 (stereo not given),0.1,-4.3,-4.1,-0.6,0.7,1.0
CCc1nnc(NC(=O)CCC(=O)N2CCN(Cc3ccc(C)cc3C)CC2)s1,0.1,0.9,-0.7,4.8,13.7*,7.8
Cc1ccc(CNC(=O)[C@H](C)NC(=O)C2CCN(C(=O)[C@@H](N)CC(C)C)CC2)cc1,0.5,1.5,19.5*,-1.1,1.3,-20.7
COc1ccc(CNC(=O)C[C@@H]2C[C@H]3c4cc(NC(=O)C5CCC5)ccc4O[C@H]3[C@@H](CO)O2)cc1,1.2,-0.2,3.7,-4.9,-2.7,-10.6
O=C(Oc1ccc([N+](=O)[O-])cc1)O[C@H]1CC[C@@]23CCCN2C(=O)CCC[C@H]3C1,.,2.4,-2.5,-2.5,0.3,-2.2
Cc1cccc(Cl)c1NC(=O)N(C)c1ccccc1,-0.3,4.6,19.1,-3.6,11.7*,-16.6
Cc1ccc(CN2CCCCC(NC(=O)Nc3cccc([N+](=O)[O-])c3)C2=O)cc1 (stereo not given),-0.5,-0.2,-17.8,-2.7,0.0,2.3
O=C(NC(=S)N1CCOCC1)C12CC3CCC(CC(C3)C1)C2,0.3,1.1,1.3,-1.0,-0.6,0.2
CCC(=O)Nc1cnc(NC(=O)c2cccc(F)c2)cc1C,0.0,3.4,-0.3,-1.4,-21.9,3.3
Cc1cc(=O)oc2c3c(cc(OCC(=O)NCc4ccco4)c12)OC(C)(C)CC3,11.9,i,-4.5,i,i,i
Cc1ccc2[nH]c3ccccc3c(=O)c2c1,19.1*,-364.6,4.6,i,-288.5,i
O=C1C(Cl)=C(Nc2ccccc2O)C(=O)N1CCc1ccccc1,0.0,-2.4,-0.1,15.8*,-3.9,32.8*
CCOc1cc(/C=N/Nc2ncnc(Cl)c2N)ccc1O,1.2,-9.6,9.2,6.3,-5.8,3.5
COC(=O)[C@H](Cc1ccccc1)NC(=O)c1ccc2ccccc2n1,0.1,-0.7,-2.5,2.5,0.6,8.2
O=C(Nn1cnnc1)c1cc([N+](=O)[O-])cc([N+](=O)[O-])c1,-0.5,2.9,-2.4,1.8,1.9,4.8
CCC(=O)c1ccc(OCC(O)CN(CCc2ccccc2)Cc2ccccc2)cc1 (stereo not given),0.5,0.3,-33.4,9.3*,2.2,17.6
Clc1ccc(SCCOCCN2CCOCC2)cc1,0.5,-3.4,1.5,-3.2,1.2,-10.0
COc1ccc(NC(=O)c2ccccc2Oc2ccccc2)cc1,0.2,-4.0,-3.7,0.9,2.4,3.3
CC(C)(C)n1nnnc1CN(Cc1ccco1)Cc1cc2cc3c(cc2[nH]c1=O)OCO3,28.2*,i,0.0,-179.3,i,i
Cc1ccccc1OCC(O)CNC1CCC(NCC(O)COc2ccccc2C)CC1 (stereo not given),-0.2,7.0,-15.9,0.8,15.5*,2.3
C=CC[C@@H](CC(=O)NCCO)C(=O)N[C@H](COC(=O)[C@H](CC=C)CC(=O)OC(C)(C)C)Cc1c[nH]c2ccccc12,0.6,3.0,-64.8,2.5,-0.4,-7.6
CC(C)C[C@@H](CSc1ccccc1)N1CCN(C)CCC1=O,0.0,7.2,0.9,0.1,9.7*,2.2
CC(C)CN1C(=O)C[C@@]2(C(=O)N(C)c3ccc(NC(=O)C(F)(F)F)cc32)C1c1ccccc1 (stereo not given in full),-0.3,2.3,7.9,-5.5,0.0,-5.4
CC(=O)Nc1nc2ccccc2n1CCN(C)C,-0.5,12.6*,1.1,4.6,2.7,6.3
SMILES,proKLK7 act,PLCb3 inh,HGIII-sPLA2 inh,ADAM17 inh,PLCg1 inh,ADAM10 inh
COc1ccc(NC(=O)N2CCCC(c3nc(-c4ccc(C(C)C)cc4)no3)C2)cc1 (stereo not given),0.5,5.1,-10.2,10.5*,1.4,25.1*
O=C(CCc1ccccc1)N[C@H]1[C@H](OCc2ccccc2)CCC[C@@]12C(=O)N(Cc1ccccc1)c1ccc(-c3ccsc3)cc12,0.4,0.9,2.3,5.1,3.0,7.0
CCOC(=O)Oc1ccc2c(=O)c(Oc3cccc(C)c3)coc2c1,75.9*,i,-8.2,-191.8,i,i
COc1ccccc1NC(=O)CSc1nc(O)cc(=O)n1-c1ccccc1OC,-0.4,0.8,-8.8,3.0,1.6,20.8*
CC(=O)c1cc(-c2ccc(Cl)c(C(F)(F)F)c2)c(=O)n2c1CCC2,0.7,-19.9,6.4,-13.4,-18.1,-47.8
O=C(NCCc1ccccc1)c1cc2sccc2n1Cc1ccccc1,-0.3,4.3,-3.6,7.9,10.1*,16.2
Cc1cc(N/C(=C\C(=O)c2ccccc2)c2ccccc2)ccc1Br,0.7,2.2,2.7,-2.3,1.5,-1.1
O=C1C(NC(=O)N2c3ccccc3C=Cc3ccccc32)CCCCN1Cc1ccc(Cl)cc1 (stereo not given),-0.1,-2.4,-5.2,-0.1,-1.4,4.2
O=C(CCCc1ccccc1)Nc1cccnc1Cl,-0.6,11.6*,5.4,4.8,2.8,6.4
CCc1cccc(CC)c1NC(=O)C1SC(=Nc2ccccc2C)C(c2nc3ccccc3s2)=C1N (stereo not given),-1.1,-6.2,0.2,7.5,0.9,22.4*
CCOC(=O)Oc1ccc2c(=O)c(Oc3cc(C)cc(C)c3)coc2c1,35.9*,i,-13.8,-127.3,i,-427.0
COc1ccc(OC)c(/C=C/C(=O)NC2=NCCS2)c1,0.6,i,-4.4,-37.0,i,-96.5
Nc1ccn([C@@H]2O[C@H](C(=O)N[C@H](Cc3ccccc3)C(=O)NCc3cccc4c3OCO4)[C@@H](O)[C@H]2O)c(=O)n1,-0.8,3.2,4.6,-3.1,-1.1,-7.7
O=C(O)C1C(c2ccccc2)C(C(=O)N2CCOCC2)C1c1ccccc1 (stereo not given),1.2,4.2,1.8,0.1,6.3,-1.6
Cc1cccc(C(=O)Nc2nc3ncccn3c2-c2ccc(F)cc2)c1,2.9,-153.6,-2.1,-29.5,-126.7,-104.6
Cc1ccc(C(=O)C2CCN(CC(=O)N3CC(C)CC(C)C3)CC2)cc1 (stereo not given),-0.4,-6.1,-0.6,1.2,-7.5,-10.7
Nc1nc2ccc(S(=O)(=O)N3CCCCC3)cc2s1,0.7,0.9,-4.2,0.2,47.8*,-5.5
O=S1(=O)c2ccc(N3CC[C@H](O)C3)cc2OCCCN1C1CC1,0.2,-3.5,9.8,-2.2,-2.7,-10.9
Cc1cc(C(=O)COC(=O)c2ccc3c(c2)OCO3)c(C)n1Cc1cccs1,0.2,4.3,0.9,7.9,10.4*,6.3
Cc1ccc(S(=O)(=O)N(C)[C@H]2C[C@H]3c4cc(-c5ccccc5C)ccc4CCN3C[C@H]2[C@H](C)O)cc1,5.8,-31.5,4.6,-2.0,-33.5,-13.7

# High-throughput results deposited in PubChem BioAssay by The Scripps Research Institute Molecular Screening Center.
